# Assay outcomes (PubChem)
# tim10-1 inh – growth inhibitors of tim10-1 mutant yeast, primary screen, luminescence, uHTS. S. cerevisiae tim10-1 ts strain growth, BacTiter-Glo, 24 h. inhibition, % at 20 µM. hit rate 2.2% among 330,000. AID 463190, 2010;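 active means inhibition of at least 40%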;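 further: mutant grown at 25 °C; 0% = DMSO wells with yeast and 100% = wells holding no yeast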
# PfHsp90 set2 – growth inhibition of PfHsp90-expressing yeast, primary screen, antimalarial PfHsp90 inhibitor project, S. cerevisiae, BacTiter-Glo luminescence, single point, set 2; inhibition, % at 9.4 µM; BacTiter-Glo ATP, 48 h; yeast lacking PDR1 and PDR3 efflux regulators; AID 504621, 2011; hit rate 0.32% among 310,000;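 active means every replicate shows inhibition above about 80%, whatever the replicate mean, limit read from the data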;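 further: 0% = DMSO neutral controls and 100% = 20 µM radicicol positive controls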
# tim23-1 inh – growth inhibitors of tim23-1 mutant yeast, primary screen, luminescence, uHTS; hit rate 1.3% among 330,000; S. cerevisiae tim23-1 growth, BacTiter-Glo luminescence, 24 h; inhibition, % at 20 µM;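 active means growth inhibition of the mutant yeast at or above 50%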;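 further: temperature-sensitive mutant grown at 25 °C; plate controls were DMSO-treated mutant yeast for no effect and medium wells lacking yeast for full effect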
# ATG4B inhibitor – ATG4B protease inhibitors, primary screen, biochemical, fluorescence, uHTS | Cysteine protease ATG4B (Homo sapiens), Q9Y4P1 | ATG4B cleavage of LC3-PLA2, NBD-HPC fluorescence, 1 h | inhibition, % at 8.33 µM | hit rate 0.51% among 340,000; in the data active means inhibition above about 40%
# Target sequence (Q9Y4P1 whole entry, looked up): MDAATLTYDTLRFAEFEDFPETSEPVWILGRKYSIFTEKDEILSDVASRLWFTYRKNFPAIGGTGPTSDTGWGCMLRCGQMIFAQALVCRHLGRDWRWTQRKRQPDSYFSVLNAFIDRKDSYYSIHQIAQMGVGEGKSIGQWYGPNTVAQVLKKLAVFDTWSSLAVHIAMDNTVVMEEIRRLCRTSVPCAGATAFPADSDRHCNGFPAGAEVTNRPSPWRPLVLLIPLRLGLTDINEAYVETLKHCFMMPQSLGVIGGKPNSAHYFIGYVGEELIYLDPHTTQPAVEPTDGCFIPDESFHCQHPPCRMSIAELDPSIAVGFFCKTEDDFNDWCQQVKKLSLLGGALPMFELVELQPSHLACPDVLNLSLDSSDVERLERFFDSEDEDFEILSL
# TIM10 inh – growth inhibitors of isogenic TIM10 control yeast, primary screen, counter-screen for tim10-1 yeast inhibitor project, luminescence, uHTS; S. cerevisiae TIM10 strain growth, BacTiter-Glo luminescence, 24 h; inhibition, % at 10 µM; hit rate 1.4% among 330,000; AID 463195, 2010;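 active means inhibition of 40% or more at the single tested concentration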;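 further: wild-type TIM10 isogenic control strain grown at permissive 25 °C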
# SKKanGAS inh – S. pyogenes SKKanGAS growth inhibitors in kanamycin, primary screen, streptokinase expression inhibitor project, SKKanGAS strain, BacTiter-Glo luminescence; hit rate 1.3% among 300,000; 6 h; AID 1662, 2009; inhibition, % at 7.5 µM;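 active means mean replicate score, as percent of positive control median, at least 50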;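 further: strain carries kanamycin resistance gene driven by streptokinase promoter and grows in 40 µg/ml kanamycin; loss of luminescence reflects streptokinase promoter inhibition or plain growth inhibition; 0% = median of DMSO wells and 100% = positive control at its reference dose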
# tim10-1 conf – growth inhibitors of tim10-1 mutant yeast, confirmation, single concentration, luminescence, S. cerevisiae | hit rate 56% among 7,400 | shares compounds with tim10-1 inh | inhibition, % at 20 µM | S. cerevisiae tim10-1 ts strain growth, BacTiter-Glo, 24 h;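 active means inhibition of yeast growth at or above a set limit in either of two repeat tests at 20 µM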;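 further: tim10-1 mutant grown at permissive 25 °C to find synthetic lethal compounds; 0% = DMSO yeast wells and 100% = medium wells without yeast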
# * marks the source's active call; other numbers are inactive results; x = no result given. Rows were chosen to be rich in hits. Some 4.7% of all compounds tested hit in one or more screens of this group.
SMILES,tim10-1 inh,PfHsp90 set2,tim23-1 inh,ATG4B inhibitor,TIM10 inh,SKKanGAS inh,tim10-1 conf
CCn1c(-c2cc(-c3cccc(OC)c3)nc3ccccc23)n[nH]c1=S,43*,x,39,-10,37,10,23
COc1cc(CNC(C)c2ccccc2)cc(Br)c1OCc1ccccc1 (stereo not given),12,0,34,2,20,8,x
CC(=O)NS(=O)(=O)c1ccc(Nc2ccc([N+](=O)[O-])c3nonc23)cc1,8,5,10,5,16,-3,x
CCc1cc(-c2n[nH]c(=S)n2CC)cs1,14,0,34,4,7,3,x
NC(=S)n1[nH]c(-c2ccc([N+](=O)[O-])cc2)c(N=Nc2cccc(Cl)c2)c1=O,41*,-74,46,7,36,22,43*
COC(=O)c1cc(Cl)c(NC(=O)/C=C/c2ccc(OC)c(OC)c2)cc1OC,19,1,12,-21,-1,29,x
CC(C)Oc1ccc(/C=C(\C#N)C(=O)NC2CC2)cc1,-6,1,10,5,-13,0,x
CCc1ccc(NC(=S)N(Cc2ccccc2)Cc2ccccn2)cc1,48*,x,36,-1,34,2,35*
CCN(CC)C(=O)c1sc2nc(-c3cccs3)cc(-c3ccc(Cl)cc3)c2c1N,58*,-13,34,-5,38,14,38*
N#Cc1ccc(/C=C/C(=O)c2ccccc2)cc1,48*,-15,23,-5,34,-1,43*
CCCCCC(=O)Nc1nc(C)c(-c2csc(Nc3ccc(Cl)cc3)n2)s1,41*,4,21,1,28,17,26
Cc1ccc2sc(N(CCCN(C)C)C(=O)c3ccc(S(=O)(=O)N(C)Cc4ccccc4)cc3)nc2c1C,54*,15,12,1,29,40,12
CC1CCC(O)(C(C(=O)O)c2ccccc2)CC1 (stereo not given),x,-12,x,-7,x,x,x
CCOc1ccc(/C=N/n2cc(-c3ccccc3)[nH]c2=S)cc1,42*,-12,-3,4,21,16,15
COc1ccc(C(=O)NCCc2nc3cc([N+](=O)[O-])ccc3n2C)cc1,55*,-14,28,-15,34,2,38*
O=C(Nc1ccc(S(=O)(=O)Nc2ncccn2)cc1)c1cccc(Br)c1,11,-3,7,-6,-10,-1,x
Cc1sc2ncnc(Sc3ccccc3C(=O)Nc3ccccc3Cl)c2c1C,43*,39,35,2,17,5,26
O=C(Nc1ccccc1)N(CCc1nc2ccccc2[nH]1)C1CCCC1,14,x,4,3,8,2,x
CN(Cc1nc2ccccc2[nH]1)Cc1nc(CC2CC2)no1,-8,19,0,-8,-5,0,x
Cc1nnc2n(-c3ccccc3)c(=O)c3c4c(sc3n12)COC(C(C)C)C4 (stereo not given),-1,-33,-11,3,9,-1,x
CC1(O)CC(c2ccc(Cl)cc2)=NN1C(=O)c1ccc([N+](=O)[O-])cc1 (stereo not given),6,-109,24,38,-34,-11,x
CN(CCCC(=O)O)c1ccc(N=Nc2ccc([N+](=O)[O-])cc2)cc1,54*,10,48,1,27,-1,45*
Cc1ccc(C(=O)C(C)N(C(=O)c2ccc(Cl)cc2Cl)N2C(=O)CCCC2=O)cc1 (stereo not given),21,14,12,-8,24,-17,x
COc1ccc(CCN2CCCC(CN(C)C(=O)c3cc(C)oc3C)C2)cc1 (stereo not given),1,12,-8,-2,1,47,x
O=c1c2ccccc2oc2ccc(C#CC3(O)CCCCC3)cc12,45*,-13,30,-8,21,6,36*
SMILES,tim10-1 inh,PfHsp90 set2,tim23-1 inh,ATG4B inhibitor,TIM10 inh,SKKanGAS inh,tim10-1 conf
Cc1ccc(C(=O)Nc2ccccc2Oc2ccccc2)o1,10,-9,22,8,0,0,x
COc1ccc(OC)c(NC(=O)c2c(NC(=O)CCC(=O)O)sc3c2CCCCC3)c1,33,10,25,-8,20,22,x
CN1CCS/C1=C/C=C1\SC(=S)N(CC(=O)O)C1=O,9,9,5,-19,10,-1,x
CCCCCCC(=O)N(O)C1CC(=O)N(c2ccc(Br)cc2)C1=O (stereo not given),42*,119*,33,4,32,-14,28
C=CCOCCN1C(=O)C2C(c3ccccc3)C=CC(c3ccccc3)C2C1=O (stereo not given),41*,10,41,-11,25,2,24
CCOC(=O)/C=C1/N(C)c2ccccc2C1(C)C,-1,-1,-2,6,9,12,x
COCCSc1ccccc1C(=O)N1CCC(Cc2ccccc2)CC1,24,9,33,-7,25,-6,x
COc1ccccc1N1CCN(C(=O)c2cc3sccc3n2C)CC1,43*,17,40,-18,33,10,46*
CC(=O)CSc1nnc(-c2ccc(S(=O)(=O)N3CCC(C)CC3)cc2)o1,42*,6,29,5,29,3,24
Cc1ccc(SCCNC(=S)Nc2ccc(C)cc2C)cc1,44*,-25,32,-1,24,-4,17
CNc1sc(C(=O)c2cccs2)c(N)c1-c1nc2ccccc2s1,48*,-35,45,2,31,20,48*
Nn1c(SCc2ccc(Br)cc2)nnc1-c1ccncc1,-16,8,15,1,7,0,x
CC(C)NC(=O)C(=O)Nc1ccc2c(c1)N(S(=O)(=O)c1cccs1)CCC2,43*,11,35,-3,26,-10,21
Cc1nc2ccc(S(=O)(=O)NC(C(=O)N3CCCC3)C(C)C)cc2s1 (stereo not given),-9,-9,1,-6,6,-3,x
Cc1ccccc1C(=O)NNC(=S)NC(=O)c1cccs1,53*,-33,24,-7,34,69*,21
O=C(NC1CC1)C1=C[C@@H](c2ccc(Br)cc2)C[C@@H](OCCCCO)O1,-4,2,0,0,3,3,x
CC(=O)Nc1cc2c(cc1[N+](=O)[O-])-c1ccccc1C2=NO,x,-15,x,-10,x,x,x
